Assay outcomes deposited in PubChem BioAssay by National Center for Advancing Translational Sciences (NCATS).
Shown is part of a subset that was picked to be rich in hits.
CHX counter: counter-screen for Shiga toxin inhibitors: cycloheximide protein synthesis inhibition; cell reporter, cycloheximide protein synthesis inhibition counterscreen; hit rate 12% among 300,000; max response, %; in the data active = max response mostly above about 13%, no sharp cut-off; inactive = mostly below about 14%; also: read at 38.3 µM for the half of the compounds with a filed dose
FBPA Giardia inh: inhibitors of Giardia lamblia fructose-1,6-bisphosphate aldolase; A8B2U2; purified Giardia FBPA; Potency, µM (top dose mostly 59.6 µM), actives largely listed as inhibitors; hit rate 0.71% among 290,000; also: nearly all actives have a fitted effect of over 55% in size
Target sequence (A8B2U2 whole entry, looked up): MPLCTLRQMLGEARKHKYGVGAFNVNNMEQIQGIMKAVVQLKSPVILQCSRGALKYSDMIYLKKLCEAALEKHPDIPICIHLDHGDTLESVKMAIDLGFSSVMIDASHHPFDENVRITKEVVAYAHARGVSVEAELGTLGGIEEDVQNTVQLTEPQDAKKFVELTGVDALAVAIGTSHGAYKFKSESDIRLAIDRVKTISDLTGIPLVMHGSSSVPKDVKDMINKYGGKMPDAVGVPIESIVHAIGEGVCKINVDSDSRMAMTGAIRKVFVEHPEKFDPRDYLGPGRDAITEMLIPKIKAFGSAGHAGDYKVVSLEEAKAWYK
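Giardia FBPA (40 nM reagent) was preincubated 10 min at RT with compound (up to 57.5 uM final), then substrate plus GAPDH/TPI/NAD/arsenate coupling system with diaphorase/resazurin was added; resorufin fluorescence (525/598 nm) was read after 20 min.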
Tb PYK inh: T. brucei pyruvate kinase inhibition; Q57TT1; TbPYK enzyme, Kinase-Glo Plus ATP luminescence, 45 min; Potency, µM (top dose mostly 76.8 µM), usual class: inhibitors; hit rate 0.12% among 410,000; AID 624173; also: nearly all actives have a fitted effect of over 50% in size
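Enzyme and substrate buffer are dispensed first and compound is pin-transferred. ADP at 130 uM final then starts the reaction, which runs 45 min at room temperature. Detection reagent is added for 10 min before luminescence is imaged.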
LmPK inhibitor: LmPK (Leishmania mexicana) enzyme inhibition; Q27686; purified LmPK, Kinase-Glo ATP luminescence, 1 h; Potency, µM (doses to about 57.5 µM), hits mostly inhibitors; hit rate 0.37% among 290,000
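Purified LmPK (0.1 nM) converted ADP (0.1 mM) to ATP with PEP (0.5 mM) in imidazole buffer pH 7.2 with KCl and MgCl2, 1 h at room temperature. ATP was read by Kinase-Glo luminescence; data normalized to uninhibited and no-enzyme controls.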
RE007 growth inh: less growth of the S. pombe RE007 Vpr strain | S. pombe RE007 Vpr strain, BacTiter-Glo ATP luminescence, 24 h | Potency, µM (highest dose often 92.2 µM), most hits filed as inhibitors | hit rate 0.21% among 360,000; active = well fitted falling curve with a large enough effect; inconclusive = small, poorly fitted or top-dose-only effect; inactive = no such curve, though single readings can be large or run the other way; also: nearly all actives have a fitted effect of over 50% in size
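Fission yeast RE007 carrying one integrated HIV-1 vpr copy, seeded at OD 0.01 in PMG+AL medium with 23 nL pinned compound. Grown 24 h at 30 degrees; viability read by BacTiter-Glo luminescence after 5 min.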
Shiga inhibitor: inhibitors of Shiga toxin in Vero cells | Vero cells, Shiga toxin protein synthesis inhibition reporter | inhibition, % at 38.7 µM | hit rate 9.2% among 290,000; in the data active = inhibition mostly above about 28%, no sharp cut-off; inactive = mostly below about 43%
A number is an active result; . = inactive; ? = inconclusive; / = no result shown; + = active, no number; [ ] = dose if it differs, or a comment. Unless noted, calls follow the shape of the dose curve; as a rule, active = well fitted curve in the direction sought with a large enough effect; inconclusive = small, poorly fitted or top-dose-only effect, or another doubt; inactive = no such curve, though single readings can be large; an effect the other way counts as inactive or inconclusive.

SMILES	CHX counter	FBPA Giardia inh	Tb PYK inh	LmPK inhibitor	RE007 growth inh	Shiga inhibitor
Cc1ccc(-n2c(=O)c3c4c(sc3n(CC(=O)c3ccc(Cl)cc3)c2=O)CCC4)cc1C	/	/	.	/	/	/
Cc1ccc(Nc2nnc(-c3ccc(C)c(S(=O)(=O)N4CCOCC4)c3)c3ccccc23)c(C)c1	/	/	.	/	/	/
CCCCOC1CC(c2ccc(OCc3ccc(OC)cc3)c(OC)c2)N(C)O1 (centres undefined)	24	.	.	.	.	85
CN(c1ccccc1)c1nc(N)c([N+](=O)[O-])c(N2CCCCC2)n1	31.8	.	.	.	.	61.1
Cc1nc2ccccc2c(=O)n1/N=C/c1ccc(O)cc1O	.	.	.	.	.	.
CC(=O)N1CCn2c3c(c4cc(C)ccc42)CCCC31 (centres undefined)	.	.	.	.	.	.
O=C(NC1CC1)C1=C[C@H](c2ccc(C(F)(F)F)cc2)C[C@H](OCc2ccc(CO)cc2)O1	24	.	.	.	.	28
O=C(COc1ccc(Cl)cc1)Nc1cnn(Cc2c(Cl)cccc2Cl)c1	.	.	.	.	.	.
O=[N+]([O-])c1ccc(NCc2ccc3c(c2)OCO3)cc1	20.6	.	.	.	.	.
CCOC(=O)/C(C#N)=C1\SS/C(=C(/C#N)C(=O)OCC)S1	35	?	/	.	/	50
COc1ccc(/C=C/c2ccc3ccccc3[n+]2C)cc1OC	44	.	.	.	.	71
CCN(CC)C(=O)c1sc2[nH]c(=S)n(-c3ccccc3)c(=O)c2c1C	.	?	.	?	.	.
Cc1cc(C)cc(N2C(=O)CSC23C(=O)N(CC(=O)NC2CCCCC2)c2ccccc23)c1 (centres undefined)	/	/	.	/	/	/
COc1ccc(C(=O)Nc2ccnn2C2CCN(C(=O)c3cnsn3)CC2)cc1	20.1	.	.	.	.	.
CC1C(=O)N2CCCc3cc(NC(=O)c4ccccc4Br)cc1c32 (centres undefined)	/	/	.	/	.	/
CCCCOc1ccc(CSc2ncn[nH]2)cc1	26	.	.	.	.	.
CC(C)(C)c1ccc(SCCc2ccccn2)cc1	40	.	.	.	.	89
Fc1ccc(CSc2nnc(-c3ccccn3)o2)cc1	28	.	.	.	.	41
CCOC(=O)c1cc2c(C)n(-c3ccc(OCC)cc3)c(C)c2ccc1=O	16	.	.	.	.	.
COc1ccc(NC(=O)/C(=C/c2ccc3c(c2)OCO3)NC(C)=O)cc1	72	.	.	.	.	+
Cc1cccnc1CN1CCN(C(=O)c2cc(COc3ccc4ncccc4c3)on2)CC1	.	.	.	.	.	.
O=C(CNC(=O)c1sc2ccccc2c1Cl)NC1CC1	13	/	.	.	.	.
O=C(NC1C=CS(=O)(=O)C1)c1sc2ccccc2c1Cl (centres undefined)	17	.	.	.	.	.
COc1cccc(NC(=O)CSc2nc(O)c(C/C=C/c3ccccc3)c(=O)[nH]2)c1	/	/	.	/	/	/
Oc1ccccc1-c1nnc(COc2ccccc2)o1	27	.	.	.	.	.
SMILES	CHX counter	FBPA Giardia inh	Tb PYK inh	LmPK inhibitor	RE007 growth inh	Shiga inhibitor
O=C(Oc1c(CN2CCOCC2)cc(Cl)c2cccnc12)c1ccc(F)cc1	30	?	.	.	.	.
COc1ccc(NCC(=O)Nc2cccc(S(=O)(=O)N3CCCC3)c2)cc1Cl	/	/	.	/	.	/
O=C(Nc1ccc(N2CCN(CCOc3ccc(Cl)cc3)CC2)c(C(=O)O)c1)c1ccc(F)cc1	/	/	.	/	/	/
COc1ccc(C(CNC(=O)C(C)Oc2ccc(Br)cc2)N2CCCCC2)cc1 (centres undefined)	/	/	.	/	.	/
C=CCN1C(=O)C(CC(=O)Nc2ccc(OCCC)cc2)N(CCCN2CCN(Cc3ccccc3)CC2)C1=S (centres undefined)	.	.	.	.	.	.
Cc1cccc(CNC(=O)c2ccccc2N)c1	20	.	.	.	.	.
CC(C)Cc1cc(C(=O)N2N=C(C(F)F)CC2(O)C(F)F)c2ccccc2n1 (centres undefined)	.	.	.	.	.	.
COC(=O)c1ccc(COc2cccc(OC)c2)o1	21.7	.	.	.	.	57.6
Cc1[nH][nH]c(=O)c1C(c1ccc(-c2ccc(Cl)c(C(=O)O)c2)o1)c1c(C)[nH][nH]c1=O	.	7.1µM	.	.	.	.
COc1ccc(-c2cc3cccc(OC)c3oc2=O)cc1	28	.	.	.	.	64
C/C(=N\Nc1nc2ccccc2[nH]1)c1ccc2c(c1)OCO2	35	.	.	.	.	65
O=C(Nc1ccc(Cl)c(C(F)(F)F)c1)C(Cc1ccccc1)NS(=O)(=O)c1cccc2nsnc12 (centres undefined)	/	/	.	/	/	/
CCOC(=O)c1nn(-c2ccc(C)cc2)c(=O)c2c(N)scc12	.	?	.	.	.	.
O=C(O)c1ccccc1C(=O)Nc1c(-c2ccccc2)nc2ccccn12	27.2	.	.	.	.	.
CCN(CCn1cccn1)C(=O)c1cc(COc2ccccc2SC)on1	65	/	.	.	.	94
CCOC(=O)CNc1nc(C#N)nc(N2CCOCC2)n1	.	.	.	.	.	.
Cc1ccc(C(=O)/C=C/Nc2ccccc2C(N)=O)cc1	19	.	.	?	?	.
O=C(Nc1ccccc1)c1nnsc1S(=O)c1ccc(Cl)cc1 (centres undefined)	.	.	?	.	2.8µM	.
CCOC(=O)C1C(=O)N(C)C2(C)CC1c1ccccc1O2 (centres undefined)	.	.	.	.	.	.
COc1cccc(C(=O)N2CCc3cc(OC)c(OC)cc3C2COc2ccc3c(C)cc(=O)oc3c2)c1 (centres undefined)	/	/	.	/	/	/
COC(=O)Cc1[nH]n(-c2nc3ccccc3s2)c(=O)c1C(C)=Nc1ccc(C)cc1	35	.	.	.	?	93
O=C(Nc1ccccc1)N(C1=NCCC1)c1ccccc1	.	.	.	.	.	.
CCOc1ccc(-n2nc3ccc(NC(=O)COc4ccccc4)cc3n2)cc1	/	/	.	/	/	/
Cc1ccc(SCC(=O)NC(C)(C)C)cc1	28	.	.	.	.	133
O=C(N/N=C/c1c(O)n(-c2ccccc2Cl)c(=O)c2ccccc12)c1cccnc1	.	.	.	.	.	.
SMILES	CHX counter	FBPA Giardia inh	Tb PYK inh	LmPK inhibitor	RE007 growth inh	Shiga inhibitor
CCCCN1C[C@H](C)[C@@H](CC(=O)NC)C1=O	/	/	.	/	.	/
c1ccc(C2=Nc3ccccc3OC2)cc1	21	.	.	?	?	.
CCc1ccc(NC(=O)c2sccc2-n2cccc2)cc1	19	.	.	.	.	.
Cc1nc(NC(=O)c2ccncc2)sc1C(=O)N(C)C	.	.	.	.	.	.
COc1ccc(CCCc2nc3ccccc3[nH]2)cc1	22.4	.	.	.	.	.
CCN1CCN(c2cc(C)c3cc(NC(=O)c4cc(OC)cc(OC)c4)ccc3n2)CC1	18	.	.	.	.	64
Cc1oc2ncn(CC(C)C)c(=O)c2c1C(=O)Nc1cccc(C(F)(F)F)c1	/	/	.	/	/	/
O=C(Nc1ccc(NC(=O)c2ccco2)nc1)c1ccccn1	28	.	.	?	.	.
O=C(O)c1ccc(CCN2CCN(CC=Cc3ccc(Cl)cc3)CC2)cc1	.	.	/	/	/	.
